Each structure is given as a SMILES string. Records with an inconclusive call do not appear. Unmarked numbers belong to inactive results. Active and inactive are the calls of the source.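 How the source made its calls: active means viability at or below 27.92% in each of two runs, the all-compound median minus 4 SD; inconclusive means no clear call, values can overlap the other calls; inactive means the rest.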

The nature of this assay: growth suppression of PTEN-deleted HCT116, pilot screen, cell-based, HCT116 clonal line, CellTiter-Glo (AID 824).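 Further: 0% = 20 µM Hyamine control and 100% = vehicle cell control.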 The conditions noted are these: 60 h, at 10 µM, active compounds read low.
As for `Brc1ccc(Oc2nnnn2-c2ccccc2)cc1`, the viability is 88.9%.

As for `CCC(C)(C(=O)NC1CCCC1)N(C(=O)CNC(C)=O)c1ccc(C)cc1` (configuration not stated), the viability was 96.7%.

Consider `Cn1c(SCc2ccccc2Cl)nnc1-c1cnccn1`, for which the viability was 102%.

With `O=c1c2ccccc2nc(N2CCN(c3ccccc3)CC2)n1Cc1ccccc1`, the viability was 72.8%.

For `COc1cc(OC)c(NC(=O)CS(=O)(=O)Cc2nc(-c3ccc(C)cc3)oc2C)cc1Cl`, the viability was 78.1%.

In the case of `Clc1ccc(Cc2nnc(-c3cccs3)o2)cc1`, the viability is 95.9%.

As for `CCOC(=O)c1ccc(NC(=O)c2cc3ccccc3o2)cc1`, the viability is 86.6%.

As to `C=CCNc1ncnc2c1cnn2-c1ccc(Cl)cc1`, the viability was 106%.

On to `O=C1C2CCCN2C(c2ccc(F)cc2)N1c1ccc(Cl)cc1` (configuration not stated), for which the viability is 67.8%.

Regarding `CCOc1ccc(NC(=O)C2CSC(c3ccncc3)=N2)cc1` (configuration not stated), the viability was 103%.

On to `O=C(NCc1ccc2c(c1)OCO2)c1nnc(Cc2ccc(F)cc2)o1`, for which the viability is 97.1%.

Turning to `CCCc1nnc(NC(=O)c2ccncc2)s1`, the viability is 99.1%.

On to `COC(=O)c1ccc2c(c1)N(Cc1ccccc1F)C(=O)c1ccccc1S2=O` (configuration not stated), for which the viability is 74%.

Take `CCOc1ccccc1C(=O)Nc1ccc2nc(N3CCN(c4ncccn4)CC3)cc(C)c2c1`: the viability was 2.14% (active).

Consider `C(#Cc1ccccc1)CN1CCN(c2ccccn2)CC1`, for which the viability is 91.9%.

As to `CC1CCN(c2nc3c(c(=O)[nH]c(=O)n3C)n2CCCc2ccccc2)CC1`, the viability was 72.9%.

Take `CCOc1ccc(-c2nc(CSCC(=O)N3CCN(c4cccc(OC)c4)CC3)c(C)o2)cc1`: the viability is 47.4%.

Regarding `CCOC(=O)c1ccccc1NC1c2ccccc2C(=O)N1c1ccc(C)cn1` (configuration not stated), the viability is 79.6%.

For `COc1ccc(N2CCN(C(=O)CCS(=O)(=O)c3cccc4nsnc34)CC2)cc1`, the viability is 96.9%.

For the compound `Cc1ccc(-c2nn(-c3ccccc3)cc2C2SCC(=O)N2Cc2ccccc2)o1` (configuration not stated), the viability is 68.9%.

On to `CCC(Sc1nc2c(cnn2-c2ccccc2)c(=O)[nH]1)C(=O)OC` (configuration not stated), for which the viability was 91.5%.

For the compound `COc1ccc(-c2nc(CS(=O)CC(=O)NCc3ccc4c(c3)OCO4)c(C)o2)cc1` (configuration not stated), the viability is 91.1%.

Turning to `COc1cccc(CSc2nc3sc(C)c(C)c3c(=O)n2Cc2ccco2)c1`, the viability is 93%.

`Cc1noc(/C=C/NCc2cccnc2)c1S(=O)(=O)N(C)CC(=O)N1CCc2ccccc21`: the viability is 86.4%.

For the compound `COc1ccccc1N1CCN(C(=O)c2cc3c(-c4ccc(Cl)cc4)nn(C)c3s2)CC1`, the viability was 47.9%.

For the compound `O=C(O)c1ccc(CSc2nnc(COc3ccc(Cl)cc3Cl)o2)cc1`, the viability was 94.1%.

Consider `N#CCCN1CCN(C(=S)c2ccc(-c3cccc(Cl)c3)o2)CC1`, for which the viability is 83%.

With `Oc1ccccc1C(=S)N1CCCCC1`, the viability was 89.8%.

Consider `Cc1ccc(-c2nc(CS(=O)CC(=O)NCc3ccc(Cl)cc3)c(C)o2)cc1` (configuration not stated), for which the viability was 80.2%.

For `COc1ccc(-c2noc(-c3cc(C)cc(C)c3)n2)cc1OC`, the viability was 96.6%.

Turning to `Cc1ccc(C)c(C(=O)Nc2c(C(N)=O)oc3ccccc23)c1`, the viability was 86.7%.

Take `Clc1ccccc1-c1nnc2sc(-c3ccncc3)nn12`: the viability was 90.8%.
